We go through five molecules from PubChem BioAssay (NCATS).

Test [1] addresses Cellular tumor antigen p53 (Homo sapiens) (UniProt P04637). Description: Primary qHTS for small molecule compounds that upregulate eGFP-tagged delta133p53alpha (in N-terminal) cells. (AID 2060322). Also: nearly all actives have a fitted effect of over 75% in size. Also: potency is read from the fitted curve at half-maximal effect.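 As to activation: series mostly up to about 56 µM; 0% = DMSO vehicle and 100% = reference activator.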 The following applies: NCI-H358 eGFP-delta133p53alpha fluorescence, 24 h; activation: stronger effect = higher value. In outline: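 NCI-H358 cells pre-induced 24 h with 10 ng/ml doxycycline to express N-terminal eGFP-delta133p53alpha, then dosed 24 h at 37C without doxycycline; fixed, Hoechst-stained, GFP intensity by laser scanning cytometry, normalized to DMSO (0%) and 57.5 uM 5-azacytidine (100%).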
A general note: In qHTS, concentration-response curves come from the screen itself.

Test [2] addresses Aldehyde dehydrogenase, mitochondrial (Homo sapiens) (UniProt P05091). Description: qHTS for Inhibitors of the Aldehyde Dehydrogenase Family (ALDH2) Primary screen (AID 2061308).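 Also: plate controls were vehicle for no effect and reference inhibitor for full effect; nearly all actives have a fitted effect of over 55% in size.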
Test [3] deals with Retinaldehyde dehydrogenase 3 (Homo sapiens) (UniProt P47895). Description: qHTS for Inhibitors of the Aldehyde Dehydrogenase Family (ALDH1A3) Primary screen (AID 2061315).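 Also: plate controls were DMSO vehicle for no effect and reference inhibitor for full effect.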
Test [4] can be described thus: BET inhibitor-based combinations targeting novel dependencies in MECOM-rearranged (r) AML: SET-2 cell line (AID 2202231). Also: nearly all actives have a fitted effect of over 35% in size. Also: potency is read from the fitted curve at half-maximal effect.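 As to viability: plate controls were DMSO treated cells for no effect and wells without cells for full effect.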 The following applies: SET-2 AML cells viability, CellTiter-Glo luminescence, 48 h; viability: stronger effect = lower value, concentration not given here. In outline: (§1)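 A 48 hr incubation preceded viability reading by CellTiter-Glo, with 15 min room-temperature development. Dose series had 11 points; normalization used DMSO and empty wells; AUC was computed and mean-centered per line as Z-AUC.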

Test [5] is described as follows: BET inhibitor-based combinations targeting novel dependencies in MECOM-rearranged (r) AML: OCI-AML3 cell line (AID 2202232). Also: nearly all actives have a fitted effect of over 35% in size. Also: potency is read from the fitted curve at half-maximal effect. As to conditions: Potency: OCI-AML3 viability. The procedure, abridged: as §1
The nature of test [6]: BET inhibitor-based combinations targeting novel dependencies in MECOM-rearranged (r) AML: MV-4-11 cell line (AID 2202233). Also: potency is read from the fitted curve at half-maximal effect; nearly all actives have a fitted effect of over 45% in size. The procedure, abridged: (§2)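 Each compound is tested in an 11-point concentration series against 500 seeded cells/well for 48 hr. The luminescent viability signal is normalized to DMSO and blank wells, then reduced to AUC and a cell-line-centred Z-AUC.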

Test [7] in a line: BET inhibitor-based combinations targeting novel dependencies in MECOM-rearranged (r) AML: UCSD-AML1 cell line (AID 2202235). Also: nearly all actives have a fitted effect of over 40% in size. Also: potency is read from the fitted curve at half-maximal effect. The procedure, abridged:
as §2

Test [8] can be described thus: BET inhibitor-based combinations targeting novel dependencies in MECOM-rearranged (r) AML: AML-191 cell line (AID 2202236; also: potency is read from the fitted curve at half-maximal effect; nearly all actives have a fitted effect of over 35% in size). In outline:
as §1

The nature of test [9]: BET inhibitor-based combinations targeting novel dependencies in MECOM-rearranged (r) AML: AML-194 cell line (AID 2202237; also: nearly all actives have a fitted effect of over 40% in size; also: potency is read from the fitted curve at half-maximal effect). In outline:
as §1

A short description of test [10]: BET inhibitor-based combinations targeting novel dependencies in MECOM-rearranged (r) AML: HNT-34 cell line (AID 2202234). Also: potency is read from the fitted curve at half-maximal effect; nearly all actives have a fitted effect of over 35% in size. The procedure, abridged: as §2

Values joined by “and” are separate entries in the source; they are usually repeats but may differ in a detail not shown here. Equal values may be shown once. Results filed as inconclusive are left out. Values without a mark were called inactive. Active and inactive are the calls of the source. Calls follow the shape of the dose curve; as a rule, active = well fitted curve in the direction sought with a large enough effect; inconclusive = small, poorly fitted or top-dose-only effect, or another doubt; inactive = no such curve, though single readings can be large; an effect the other way counts as inactive or inconclusive.

Cellular tumor antigen p53 (Homo sapiens), sequence (P04637 whole entry, looked up): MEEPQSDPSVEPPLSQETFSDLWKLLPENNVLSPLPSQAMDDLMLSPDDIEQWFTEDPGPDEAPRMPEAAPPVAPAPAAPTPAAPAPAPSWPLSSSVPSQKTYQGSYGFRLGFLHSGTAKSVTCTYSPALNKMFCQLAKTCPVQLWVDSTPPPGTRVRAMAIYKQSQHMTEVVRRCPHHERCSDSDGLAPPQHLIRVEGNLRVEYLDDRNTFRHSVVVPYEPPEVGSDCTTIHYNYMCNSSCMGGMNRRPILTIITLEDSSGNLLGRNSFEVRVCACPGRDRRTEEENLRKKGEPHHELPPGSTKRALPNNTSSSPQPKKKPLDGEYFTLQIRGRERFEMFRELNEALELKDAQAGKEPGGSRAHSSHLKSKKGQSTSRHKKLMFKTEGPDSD

`COc1cc(C(=O)N2CCC(N3CCN(C)CC3)CC2)ccc1Nc1ncc2c(n1)N(C)c1ccccc1C(=O)N2C`: the activation in [1] was -6.3% and 0.893%. For the same molecule, the Potency result in test [2] and in test [3] was “inactive” throughout. Besides, the Potency was 6.61 µM (active) in [4]; 2.35 µM (active) in test [5]; 1.48 µM (active) in test [6]; 4.68 µM (active) in [7]; 9.34 µM (active) in test [8]; 16.6 µM (active) in [9].

`Cc1ccc2c(c1)C(=O)[C@]1(O)CCN(c3ccccc3)C1=N2`: the activation in [1] was -1.14% and -10.7%. Moreover, the Potency result in [2], in test [3] and in [7] was “inactive” each time. In test [4], the viability (commonly a read-out of living cells in per cent, often relative to untreated cells) is 110%. Moreover, the Potency in test [5] is 18.6 µM (active); in test [6] it was 23.5 µM (active); in test [8], 23.5 µM (active); in [9] it was 16.6 µM (active).

For the molecule `CCCS(=O)(=O)Nc1ccc(F)c(C(=O)c2c[nH]c3ncc(-c4ccc(Cl)cc4)cc23)c1F`, in test [1], the activation is 15.9% and 18.8%. In addition, the Potency result in [2], in test [3], in test [5] and in test [9] was “inactive” in each case. In [4], the viability was 117%. Moreover, the Potency is 33.2 µM (active) in test [6] and 14.8 µM (active) in test [10].

Turning to `O=C(Nc1ccnc(NC(=O)C2CC2)c1)c1c(Cl)cccc1Cl`, the Potency in test [1] is 12 µM (active); in test [4] it was 7.42 µM (active); in [5] it was 7.42 µM (active); in [6] it was 4.68 µM (active); in test [7] it was 3.32 µM (active); in test [8], 5.25 µM (active). In test [9], the Potency is 7.42 µM (active). The Potency entry in [2] and in [3] was “inactive” each time.

Turning to `Nc1ccc(/C=C/C(=O)NCc2cc3cc(-c4ccc(C(=O)N5CCC(F)(F)CC5)cc4)cc(-c4ccc(F)cc4)c3o2)cn1`, the activation in [1] is -7%. For the same molecule, the Potency entry in test [2] and in [3] was “inactive” in each case. Also, the viability in test [4] was 104%. Besides, the Potency is 0.525 µM (active) in test [5]; 2.35 µM (active) in test [6]; 0.742 µM (active) in test [10]; 1.18 µM (active) in test [7]; 18.6 µM (active) in test [9].
